Reference: PubChem BioAssay AID602261 (Sanford-Burnham Center for Chemical Genomics, 2012)
The campaign covered roughly 360,000 compounds. About 2,400 (0.67%) were called active. Shown is part of a subset that was picked to be rich in actives. Unmarked numbers belong to inactive results.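 How the source made its calls: active means compounds whose normalised, plate-corrected inhibition of enzyme fluorescence in the single-dose primary screen is 50% or more; inactive means the rest.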

molecular target: Fatty acid synthase (Homo sapiens) (UniProt P49327); test: inhibition of human FAS-TE enzyme activity – biochemical, fluorescence intensity, uHTS, primary screen (AID 602261); conditions: recombinant FAS-TE, OMFH fluorogenic substrate, fluorescence endpoint; at 15 µM; hits give high values;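 further: 0% = DMSO with enzyme and 100% = substrate without enzyme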
Sequence (P49327 whole entry, looked up): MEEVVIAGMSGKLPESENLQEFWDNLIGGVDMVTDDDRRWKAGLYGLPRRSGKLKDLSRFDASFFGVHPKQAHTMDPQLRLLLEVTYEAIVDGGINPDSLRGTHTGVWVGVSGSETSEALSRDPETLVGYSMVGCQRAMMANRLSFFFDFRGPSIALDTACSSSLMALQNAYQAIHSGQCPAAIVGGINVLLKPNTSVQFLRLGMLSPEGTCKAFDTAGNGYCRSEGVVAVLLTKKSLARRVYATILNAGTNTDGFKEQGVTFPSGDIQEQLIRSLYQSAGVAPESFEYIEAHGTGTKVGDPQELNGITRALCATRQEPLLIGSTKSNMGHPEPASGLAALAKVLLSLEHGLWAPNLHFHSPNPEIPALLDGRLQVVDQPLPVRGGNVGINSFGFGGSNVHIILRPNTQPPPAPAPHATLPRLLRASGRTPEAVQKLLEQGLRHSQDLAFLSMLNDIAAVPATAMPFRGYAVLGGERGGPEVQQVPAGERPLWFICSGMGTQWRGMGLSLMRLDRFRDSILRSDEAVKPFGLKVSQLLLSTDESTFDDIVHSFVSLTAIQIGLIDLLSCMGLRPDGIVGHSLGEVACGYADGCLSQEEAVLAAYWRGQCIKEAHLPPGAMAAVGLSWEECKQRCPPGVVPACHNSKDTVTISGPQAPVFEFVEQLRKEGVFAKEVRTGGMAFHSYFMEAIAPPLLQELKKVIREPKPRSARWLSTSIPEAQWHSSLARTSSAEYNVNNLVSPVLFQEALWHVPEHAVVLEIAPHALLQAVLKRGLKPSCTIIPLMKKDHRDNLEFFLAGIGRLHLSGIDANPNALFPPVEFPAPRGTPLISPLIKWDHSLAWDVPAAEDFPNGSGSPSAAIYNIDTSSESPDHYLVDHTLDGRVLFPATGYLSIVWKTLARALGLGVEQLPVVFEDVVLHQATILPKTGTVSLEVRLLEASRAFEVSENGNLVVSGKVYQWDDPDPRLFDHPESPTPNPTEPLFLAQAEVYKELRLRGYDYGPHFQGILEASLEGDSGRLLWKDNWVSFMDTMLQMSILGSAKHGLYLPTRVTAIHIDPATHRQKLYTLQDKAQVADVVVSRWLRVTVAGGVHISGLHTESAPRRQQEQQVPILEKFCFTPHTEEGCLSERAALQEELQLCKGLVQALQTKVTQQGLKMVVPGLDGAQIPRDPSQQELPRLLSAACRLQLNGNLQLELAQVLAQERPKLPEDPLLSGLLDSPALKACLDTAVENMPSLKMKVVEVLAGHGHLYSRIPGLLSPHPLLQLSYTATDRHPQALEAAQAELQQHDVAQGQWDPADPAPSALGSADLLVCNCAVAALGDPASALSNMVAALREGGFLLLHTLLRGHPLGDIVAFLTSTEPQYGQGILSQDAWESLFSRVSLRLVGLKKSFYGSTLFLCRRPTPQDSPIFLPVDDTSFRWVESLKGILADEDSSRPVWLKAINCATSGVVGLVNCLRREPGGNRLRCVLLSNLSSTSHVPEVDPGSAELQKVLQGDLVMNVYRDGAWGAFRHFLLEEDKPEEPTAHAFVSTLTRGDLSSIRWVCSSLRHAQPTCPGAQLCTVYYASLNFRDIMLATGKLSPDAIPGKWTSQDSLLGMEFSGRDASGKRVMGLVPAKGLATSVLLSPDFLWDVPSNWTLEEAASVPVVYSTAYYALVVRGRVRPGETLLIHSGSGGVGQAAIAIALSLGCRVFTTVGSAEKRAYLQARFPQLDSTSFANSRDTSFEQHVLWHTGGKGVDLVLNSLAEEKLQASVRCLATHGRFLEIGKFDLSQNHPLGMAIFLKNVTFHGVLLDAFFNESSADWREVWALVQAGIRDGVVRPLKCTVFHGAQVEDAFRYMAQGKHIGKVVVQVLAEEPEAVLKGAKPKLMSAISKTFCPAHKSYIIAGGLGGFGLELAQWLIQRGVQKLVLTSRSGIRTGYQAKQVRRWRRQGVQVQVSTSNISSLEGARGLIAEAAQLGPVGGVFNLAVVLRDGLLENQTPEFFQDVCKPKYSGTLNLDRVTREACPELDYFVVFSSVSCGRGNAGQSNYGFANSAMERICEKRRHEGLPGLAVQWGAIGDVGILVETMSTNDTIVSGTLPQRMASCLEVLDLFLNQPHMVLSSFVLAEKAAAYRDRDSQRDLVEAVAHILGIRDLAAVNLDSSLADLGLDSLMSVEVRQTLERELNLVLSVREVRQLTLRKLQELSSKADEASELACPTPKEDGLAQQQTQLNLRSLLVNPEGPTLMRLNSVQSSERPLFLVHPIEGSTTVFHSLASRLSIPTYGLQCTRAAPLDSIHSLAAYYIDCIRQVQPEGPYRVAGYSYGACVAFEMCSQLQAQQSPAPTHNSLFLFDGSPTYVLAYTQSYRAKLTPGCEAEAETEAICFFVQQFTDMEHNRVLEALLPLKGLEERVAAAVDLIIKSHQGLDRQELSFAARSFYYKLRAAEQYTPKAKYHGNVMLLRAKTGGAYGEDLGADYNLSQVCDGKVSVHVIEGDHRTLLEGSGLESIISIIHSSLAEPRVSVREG

| Compound | inhibition |
| --- | --- |
| COc1cc(NC(=O)C2=C(C)OCCS2)c(Cl)cc1C(=O)NCCN1CCN(C)CC1 | -10.2% |
| Cc1nn(CCOc2ccc(Br)cc2)c(C)c1[N+](=O)[O-] | 62.3% (active) |
| CC(C)c1ccc(-c2noc(C3CCCN(S(C)(=O)=O)C3)n2)cc1 (stereo not given) | 16.9% |
| O=C(NCCNc1ccc([N+](=O)[O-])cc1)c1cccc2c(Br)cccc12 | 37.6% |
| COc1cc(C2C(C(=O)OCCC#N)=C(C)NC3=C2S(=O)(=O)c2ccccc23)cc(OC)c1OC (stereo not given) | -7.7% |
| COc1cccc(NC(=O)COC(=O)/C=C/c2ccco2)c1 | 3.5% |
| Cc1cccc(N2C(=O)C3C(c4ccccc4)OC4(C(=O)c5ccccc5C4=O)C3C2=O)c1 (stereo not given) | -2.5% |
| Cc1ccc(S(=O)(=O)N2CC[C@H]3[C@@H](C2)C(=O)C[C@@H](c2ccccc2)N3S(=O)(=O)c2ccc(C)cc2)cc1 | 79.6% (active) |
| O=C1NC(Cc2ccccc2)c2nc3ccc(Br)cc3c(=O)n2-c2cc3ccccc3cc21 (stereo not given) | 84.7% (active) |
| CCOC(=O)C1=CN(Cc2ccc(Br)cc2)S(=O)(=O)NC1C (stereo not given) | 9.4% |
| CCC(C)NC(=O)C1CCCN(C(=O)NC2CCCCC2)C1 (stereo not given) | -6.1% |
| O=C(Nc1ccc(OC(F)(F)F)cc1)c1ccc2c(c1)no[n+]2[O-] | 50.7% (active) |
| CCCSc1ccc([C@H]2N[C@@](Cc3ccccc3)(C(=O)OC)[C@H]3C(=O)N(C)C(=O)[C@@H]23)cc1 | 17.3% |
| Cc1ccc(S(=O)(=O)N2CCN(C)CC2)cc1C(=O)NC1CCCCC1 | -7% |
| Cc1noc(C)c1S(=O)(=O)N(C)C[C@H]1OCCCC[C@@H](C)Oc2ccc(NC(=O)CCCN(C)C)cc2C(=O)N([C@H](C)CO)C[C@@H]1C | -10.2% |
| Clc1ccc2c(c1)C1=C(C(c3ccncc3)O2)C(c2ccc(Br)cc2)n2ncnc2N1 (stereo not given) | 71.3% (active) |
| CCc1nc2c(OCc3ccc(Cl)cc3Cl)cccn2c1N(C)C(=O)C(C)C | 9.4% |
| CCN1C(=O)[C@H]2[C@@H](c3ccc(-c4ccc(OC)cc4)cc3)N[C@@](Cc3ccccc3)(C(=O)OC)[C@H]2C1=O | 39.2% |
| CCOC(=O)c1cnn2c(SC)ncnc12 | -6.9% |
| COc1cc(OC)cc(-c2cc3nc(C4CCN(C(=O)OC(C)(C)C)CC4)cc(=O)n3[nH]2)c1 | -5.7% |
| CCN(CC)c1ccc(S(=O)(=O)N2CCOCC2)cc1NC(=O)CSc1cccc[n+]1[O-] | -33.9% |
| CCOC(=O)/C(=N\Nc1cc(Cl)ccc1Cl)N1CCN(C)CC1 | 3.8% |

| Compound | inhibition |
| --- | --- |
| COc1ccc2[nH]c3c(c2c1)CCN1C(=O)C(CC(=O)NCCCN(C)C)C[C@H](C(=O)N2CCOCC2)[C@@]31CCC1CCCC1 (stereo not given in full) | 43.3% |
| CN1CCOC1c1ccc(C2OCCN2C)cc1 (stereo not given) | -6.4% |
| Cc1cccc([C@@H]2[C@@H]3C(=O)N(Cc4ccccc4)C(=O)[C@@H]3[C@]3(Cc4ccc(Cl)cc4)C(=O)N(c4cccc(Cl)c4)C(=O)N23)c1 | 91.3% (active) |
| Cc1cc2c(cc1C)N(C(=O)CN1C(=O)c3ccccc3C1=O)C(C)(C)c1ssc(=S)c1-2 | 43.2% |
| C[C@H]1CN([C@@H](C)CO)C(=O)CCCn2nncc2CO[C@@H]1CN(C)Cc1ccc(Oc2ccccc2)cc1 | -4.9% |
| CNC(=O)c1[nH]cnc1C(=O)N[C@@H](CC(C)C)C(=O)OC(C)(C)C | -5.3% |
| COc1ccc(C(C)=O)cc1COC(=O)Cn1cnc2ccccc2c1=O | -2.7% |
| Cc1ccc(-c2noc(CSc3nnc(-c4cccs4)n3C)n2)cc1 | -14.2% |
| Cc1ccnc(NC(=O)c2ccc(Cl)c([N+](=O)[O-])c2)c1 | 23.1% |
| COc1ccc([C@@H]2[C@@H]3C(=O)N(C(C)(C)C)C(=O)[C@@H]3[C@]3(Cc4ccccc4)C(=O)N(c4cccc(Br)c4)C(=O)N23)cc1 | 89.7% (active) |
| O=C(Oc1cccc(N2C(=O)C3C4c5ccccc5C(c5ccccc54)C3C2=O)c1)c1ccco1 (stereo not given) | 64.1% (active) |
| Cc1ccc(NC(=O)CSc2nnc(CNC(=O)c3ccccc3F)o2)cc1 | -4.2% |
| Cc1ccccc1-n1c(C)cc(/C=N/NC(=O)c2ccc(CN3CCOCC3)cc2)c1C | -7.5% |
| CC(C)(C)OC(=O)NCCCCCNC(=O)c1[nH]cnc1C(=O)Nc1nccs1 | -15.7% |
| Cc1csc(SCC(=O)N(c2ccccc2)C(C)C)n1 | -7.2% |
| O=c1oc(-c2ccco2)nc2sc3c(c12)CCCCC3 | 59.2% (active) |
| CSCCC(NC(=O)COc1ccccc1)C(=O)OCCOc1ccc(Br)cc1 (stereo not given) | 21.8% |
| COCCNc1nc2nonc2nc1N1CCCC1c1nccs1 (stereo not given) | -8.3% |
| Cc1ccc(S(=O)(=O)N(CC(O)CN2CCCCC2)c2cccc([N+](=O)[O-])c2)cc1 (stereo not given) | 2.6% |
| COc1cc(S(=O)(=O)N2CCOCC2)ccc1NC(=O)COc1ccc(N(C)S(=O)(=O)c2ccc(C)cc2)cc1 | 76.5% (active) |
| COc1ccccc1C(=O)NC(CCSC)C(=O)NNC(=O)c1ccccc1C (stereo not given) | -1.2% |
| CC(C)c1ccc2c(c1)c(SC(C)(C)C)c(CC(C)(C)C(=O)O)n2Cc1ccc(Cl)cc1 | 80.4% (active) |

| Compound | inhibition |
| --- | --- |
| O=C1[C@H]2[C@@H](c3ccc(C(F)(F)F)cc3)N[C@]3(CCCN(Cc4ccc(Cl)cc4)C3=O)[C@H]2C(=O)N1Cc1ccccc1 | 41.2% |
| C#CCN(C[C@H]1[C@H](OC(=O)NC2CCCC2)[C@H](OC(=O)NC2CCCC2)C[C@H]2C(=O)N(c3ccccc3)C(=O)[C@@H]12)S(=O)(=O)c1ccc(C)cc1 | 69.1% (active) |
| CCC(CC)COC(=O)C1=C(C)NC(=O)NC1c1ccc([N+](=O)[O-])cc1 (stereo not given) | 71.6% (active) |
| COc1ccc(NC(=O)CCn2ccnc2)c(OC)c1 | -2.6% |
| COCC(=O)N(C)C[C@H]1Oc2cc(Br)ccc2S(=O)(=O)N([C@H](C)CO)C[C@H]1C | -6% |
| O=S1(=O)CC(N2CCC(Cc3ccccc3)CC2)CN1Cc1ccccc1 (stereo not given) | 6.6% |
| CC(=O)c1ccc(N2CCN(S(=O)(=O)c3ccc4c(c3)CC(=O)N4C)CC2)cc1 | 8.9% |
| Cc1cccc(CN2CCC(CNC(=O)Nc3ccc(F)c(Cl)c3)CC2)c1 | 2.9% |
| O=C(NCc1ccco1)c1ccc(CS(=O)(=O)Cc2ccc(F)cc2)o1 | -5.6% |
| COC(=O)CN(c1cccc(C(C)=O)c1)S(C)(=O)=O | -7% |
| CC1(c2ccc(Cl)cc2)NC(=O)N(CC(=O)c2ccc3c(c2)OCO3)C1=O (stereo not given) | 11.3% |
| CC1CCCCN1C(=O)CCS(=O)(=O)Cc1ccccc1 (stereo not given) | -4.6% |
| Nc1nnnn1/N=C/c1cc([N+](=O)[O-])ccc1O | -3.3% |
| O=C(COC(=O)c1cc([N+](=O)[O-])ccc1NCc1ccccc1)NC1CCCCC1 | 60.7% (active) |
| COc1ccc([N+](=O)[O-])cc1NCC(=O)c1ccc(C)cc1 | 11.8% |
| COCCCNCC(=O)Nc1sc(C)c(C)c1C(=O)OC | -3.7% |
| Cc1cccc(-n2c(SCC(=O)Nc3cccc(S(=O)(=O)NC4=NCCCCC4)c3)nc3ccccc3c2=O)c1C | 71.3% (active) |
| O=C(N1CCCC1)C12CC3CC(C1)CC(C(=O)N1CCCC1)(C3)C2 | -5.3% |
| COC(=O)CCCCC1=CCC2C(=O)C=C(O)C2C1 (stereo not given) | -0.8% |
| Cc1ccc(C2C(C#N)C(C#N)N3CCCN23)cc1 (stereo not given) | -18.8% |
| COc1ccc(NC(=O)CNc2cc(S(=O)(=O)N3CCOCC3)ccc2N2CCOCC2)c(OC)c1 | -2.5% |
| O=C(CCl)N(Cc1cccc([N+](=O)[O-])c1)c1cccc(Cl)c1 | 15.2% |

| Compound | inhibition |
| --- | --- |
| CCOC(=O)Nc1ccc(S(=O)(=O)N(C)C(C)C)cc1 | -3.7% |
| O=C(CC(O)(C(F)(F)F)C(F)(F)F)Nc1ccc(Cl)c(Cl)c1 | 22.2% |
| CN(C)C(CNC(=O)Cc1ccc([N+](=O)[O-])cc1)c1ccccc1 (stereo not given) | 3.9% |
| O=S1(=O)N=C(N(CCO)/N=C/c2ccccc2F)c2ccccc21 | 0.1% |
| CNC[C@@H]1Oc2c(NS(C)(=O)=O)cccc2C(=O)N([C@@H](C)CO)C[C@H]1C | -11.2% |
| CN(C)C(=O)CCc1ccc2c3c([nH]c2c1)[C@]1(CCC2CCCC2)[C@@H](C(=O)N2CCOCC2)C[C@H](CC(=O)NCc2ccco2)C(=O)N1CC3 | 21.1% |
| CCOC(=O)CN1C(=O)C(=O)c2cc(C)ccc21 | -7% |
| Cc1ccc(S(=O)(=O)N2C[C@]3(O)C[C@@H]4C(=O)N(c5ccccc5)C(=O)[C@@H]4C[C@]3(OC(=O)NC3CC3)C2)cc1 | 5.3% |
| COc1cc(OC)cc(C(=O)NC2CCN(C(=O)N3c4ccccc4Sc4ccccc43)CC2)c1 | 38.7% |
| Cc1cccc(N(CC(=O)N2CCCC2)S(C)(=O)=O)c1C | -4.4% |
| C=C(Cl)COC(=O)C1C2C=CC(C2)C1C(=O)O (stereo not given) | -6.6% |
| COc1ccc(CNC(=O)CN2CCC(n3nnc4cc(F)ccc43)CC2)cc1 | 1.6% |
| O=C(CP(=O)(c1ccccc1)c1ccccc1)N1CCOCC1 | -3.5% |
| COCCNC(=O)CSc1nc2c(n1-c1ccccc1)CCCC2 | -7.1% |
| O=C1C2N=NN(CC(=O)N3N=C(c4cccc5ccccc45)CC3c3ccccc3)C2C(=O)N1c1ccccc1 (stereo not given) | 84.2% (active) |
| O=C(O)c1ccccc1N=N/C(=N/Nc1cc(S(=O)(=O)O)ccc1O)c1ccccc1 | 3.7% |
| CCCCOc1ccc(C(=O)N/C(=C/C=C/c2ccccc2)C(=O)N2CCOCC2)cc1 | 4.3% |
| O=C(CCNS(=O)(=O)c1cccs1)N1CCN(c2ccc(F)cc2)CC1 | -4.4% |
| CSCCC(NC(=O)COc1ccccc1)C(=O)OCc1ccc(Cl)cc1 (stereo not given) | 24.4% |
